Hit rate of the full screen: of about 420,000 compounds, about 50,000 (12%) were called active. Where a call stands in place of a potency, no number is given. Inconclusive results (about 26%) are left out. Calls follow the shape of the dose curve; as a rule, active = well fitted inhibition curve with a large enough effect; inconclusive = small, poorly fitted or top-dose-only effect; inactive = flat fitted curve, though single readings scatter. Only a selection was taken, and actives are over-represented in it overall.
Potency is read from the fitted curve at half-maximal effect.

This assay is described as follows: qHTS for Inhibitors of human tyrosyl-DNA phosphodiesterase 1 (TDP1): qHTS in cells in presence of CPT. Also: nearly all actives have a fitted effect of over 55% in size. The settings on record: chicken DT40 Tdp1-/-;hTDP1 cells + 20 nM CPT, ATP luminescence, 48 h; series mostly up to 46.2 µM. Put shortly:
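Chicken DT40 Tdp1-/- cells stably complemented with human TDP1 were seeded at 400 cells/well in medium containing 20 nM camptothecin, exposed to pin-transferred compounds, and grown at 37 °C for at least 48 hr. Viability was read as ATP luminescence.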
On the technique in general: In qHTS, concentration-response curves come from the screen itself.
On to `O=C(O)c1c(NC(=O)N2CCCC2)sc2c1CCCC2`, for which the Potency entry is “inactive”. Still for that read-out and setting: the same measure for `COc1ccc(CCNC(=O)c2cc(-c3ccc4c(c3)OCO4)on2)cc1OC`: “inactive”; for `O=C1Nc2ccc(Br)cc2/C1=N/N=C/C1=C(N2CCOCC2)C(=C\c2ccccc2)/CC1`: 16.4 µM (active). On to `Cc1c(Cl)cccc1NC(=S)N(Cc1ccccc1)Cc1cccnc1`, for which the Potency result is “inactive”. As to `CCn1nc(C)c(CNC(=O)C2CCC(=O)N(Cc3cccc(F)c3)C2)c1C` (stereo not drawn), the Potency result was “inactive”. For the compound `Cc1cc(NC(=O)CN2C(=O)NC(CC(C)C)C2=O)no1` (stereo not drawn), the Potency entry is “inactive”. In the case of `O=C(Nc1nc2ccc([N+](=O)[O-])cc2s1)c1ccc(S(=O)(=O)N2CCCc3ccccc32)cc1`, the Potency is 4.61 µM (active). For the compound `O=C(Nc1ccc([N+](=O)[O-])cc1)C1(c2ccccc2)CCOCC1`, the Potency result is “inactive”. `COC(=O)c1ccc(NC(=O)c2cccc3c2C(=O)N(C2CCCCC2)C3)cc1`: the Potency entry is “inactive”. Still for that read-out and setting: the same measure for `COc1ccc(-c2noc(COc3ccc(Cl)c(C)c3)n2)cc1`: “inactive”. In the case of `COc1ccc(OCC(=O)N2CCN(C(=O)COc3ccccc3)CC2)cc1`, the Potency result was “inactive”. Consider `Cc1nc([N+](=O)[O-])nn1C12CC3CC(CC(Br)(C3)C1)C2`, for which the Potency was 23.1 µM (active). As to `COCc1cc(C(C)=O)ccc1OC`, the Potency result was “inactive”. On to `O=C(COC(=O)/C=C/c1ccc(OC(F)F)cc1)NC1CCCCC1`, for which the Potency result is “inactive”. On the same count and under the same terms, the same measure for `O=C(O)c1cccc(NC(=S)N/N=C/c2c[nH]c3ccccc23)c1`: “inactive”. The same measure, in the same setting: the same measure for `Cn1cnc(S(=O)(=O)Nc2ccc3c(c2)OCCO3)c1`: “inactive”; for `Clc1ccc(N/N=C/c2cccs2)nn1`: “inactive”. For the compound `C=C1C([C@@]2(C)C(OC(C)=O)CC(=O)O[C@@](C)(COC(C)=O)C2CC(=O)OC)C(OC=O)C(OC(=O)C(O)C(C)CC)[C@]2(C)C(c3ccoc3)CC(=O)C12O` (stereo partly drawn), the Potency is 2.59 µM (active). `COc1ccccc1CNC(=O)Cn1nc(C)c2nn(-c3ccc(Cl)cc3)c(C)c2c1=O`: the Potency is 20.6 µM (active). Still for that read-out and setting: the same measure for `Cc1ccc(N(Cc2cc(=O)[nH]c3ccccc23)C(=O)CCl)cc1`: 2.91 µM (active); for `COc1cc(-c2cc(C(=O)OCC(=O)Nc3ccc4c(c3)OCO4)c3ccccc3n2)cc(OC)c1OC`: “inactive”.

`Cc1cc(Cl)c2oc(C(=O)N3CCC(O)(c4ccccc4)CC3)c(C)c2c1`: the Potency entry was “inactive”.

For the compound `CCCc1nnc(SCC(=O)Nc2ccc(C(=O)OCC)cc2)o1`, the Potency is 23.1 µM (active). Take `COc1ccccc1CN1CCCC(N2CCN(c3ccc(F)cc3)CC2)C1` (stereo not drawn): the Potency result is “inactive”. `CCCS(=O)(=O)NC(=O)C1(C)CCCN(C(=O)c2cc(C)on2)C1` (stereo not drawn): the Potency result is “inactive”.

On to `CCN(CC(=O)NCc1cccs1)C(=O)/C=C/c1ccc(C)cc1`, for which the Potency result is “inactive”. On the same count and under the same terms, the same measure for `O=C(NNC(=S)NCc1ccco1)C(c1ccccc1)c1ccccc1`: “inactive”; for `Cc1ccc(NC(=O)c2ccn(C(=O)Nc3ccccc3)n2)c(C)c1`: “inactive”. Same read-out and setting: the same measure for `O=C1CC(c2ccccc2)C(=O)N2C(=O)CC(c3ccccc3)C(=O)N12` (stereo not drawn): “inactive”; for `Nc1ncc(S(=O)(=O)Nc2ccc(OC(F)(F)F)cc2)cn1`: “inactive”. As for `COc1cccc(Cn2cnc3c([N+](=O)[O-])c(C)c(C)cc32)c1`, the Potency result is “inactive”. On to `COc1ccccc1C(=O)NC(CCSC)C(=O)NNC(=O)c1csc(N2CCOCC2)n1` (stereo not drawn), for which the Potency entry was “inactive”.

On to `COc1cc(NC(=O)C2CCN(c3cnccn3)CC2)cc(OC)c1`, for which the Potency entry is “inactive”. Still for that read-out and setting: the same measure for `COC(=O)c1ccc(NC(=O)c2cc3c(CO)cnc(C)c3oc2=Nc2cccc(C(N)=O)c2)cc1`: “inactive”; for `Cc1ccc(Cn2c(C)c3cnn(CC(=O)NCc4ccccc4)c(=O)c3c2C)cc1`: 2.91 µM (active). Regarding `O=C(CC[C@H]1O[C@@H](n2ccc(=O)[nH]c2=O)[C@H](O)[C@@H]1O)N[C@H](Cc1ccccc1)C(=O)NCc1ccco1`, the Potency result is “inactive”. Regarding `CS(=O)(=O)N1CCCCC1c1cc(C(=O)NCc2ccccc2)no1` (stereo not drawn), the Potency result was “inactive”.

In the case of `COc1ccc2cc(S(=O)(=O)Nc3ccccn3)ccc2c1`, the Potency result is “inactive”.

On to `O=c1c(CN2CCOc3ccc(CN4CCC(Oc5cccnc5)CC4)cc3C2)coc2ccccc12`, for which the activity change, negative = growth inhibition is 0.59% [at 9.04 µM] (inactive). Regarding `COC1=C/C(=C/c2c(N)n3nc(CC(=O)N4CCOCC4)sc3nc2=O)C=CC1=O`, the Potency result was “inactive”. For the compound `NC(=O)NC(=O)C(OC(=O)CCNS(=O)(=O)c1ccccc1)c1ccccc1` (stereo not drawn), the Potency entry is “inactive”. Consider `CC(NS(=O)(=O)c1ccc(Br)cc1)C(=O)NCC1CCCO1` (stereo not drawn), for which the Potency result was “inactive”.

As to `CN(c1ccccc1)S(=O)(=O)c1ccc(Cl)c(C(=O)OCC(=O)N2CCOCC2)c1`, the Potency entry was “inactive”. In the case of `COc1ccc(CN2C(=O)C(CC(=O)NCCN3CCOCC3)CC(C(=O)N(C(C)C)C(C)C)=C2C)cc1` (stereo not drawn), the Potency entry was “inactive”. The same measure, in the same setting: the same measure for `CC(C)CN(C(=O)CSc1nncn1C)C1CCS(=O)(=O)C1` (stereo not drawn): “inactive”; for `CCN(C(=O)CSc1ncnc2sccc12)c1c(N)n(Cc2ccccc2)c(=O)[nH]c1=O`: “inactive”; for `COc1cc(/C=C/C(=O)OCC(=O)Nc2cccc(Oc3ccccc3)c2)ccc1O`: “inactive”. In the case of `N/C(=N\OC(=O)N1c2ccccc2Sc2ccccc21)c1ccc(Br)cc1`, the Potency was 20.6 µM (active). With `CCN(CC(=O)NCc1cccs1)S(=O)(=O)c1ccc(NC(C)=O)cc1`, the Potency entry was “inactive”. As to `O=C1C(Sc2cccc(F)c2)=C[C@@]2(O)CC[C@@H](O)[C@]1(Sc1cccc(F)c1)[C@H]2O`, the Potency is 16.4 µM (active). Regarding `CCc1ccc(OC(C)C(=O)Nc2ccc(S(=O)(=O)Nc3cc(C)on3)cc2)cc1` (stereo not drawn), the Potency entry is “inactive”. On the same count and under the same terms, the same measure for `Nc1ccccc1-c1nc2ccncc2[nH]1`: “inactive”.

`Cc1noc(C)c1S(=O)(=O)Nc1cc(C(F)(F)F)ccc1N1CCOCC1`: the Potency entry is “inactive”.

Turning to `O=C(NCCc1ccccc1)C1CC1`, the Potency entry is “inactive”. Turning to `CCc1ccc(N(C(=O)c2csnn2)C(C(=O)NC2CCCCC2)c2cccnc2)cc1` (stereo not drawn), the Potency entry was “inactive”. For `CCOC(=O)c1ccc2[nH]c3c(c2c1)CCCC3NC=O` (stereo not drawn), the Potency entry is “inactive”. In the case of `CC1(C)CC(=O)c2cnc3nc4ccccc4n3c2C1`, the Potency entry is “inactive”. For the compound `Cc1cnc(CNc2ncncc2-c2ccccc2Cl)cn1`, the Potency entry was “inactive”.

Regarding `COc1cccc(-c2nc(CS(=O)(=O)CC(=O)N3CCN(c4cc(C)ccc4C)CC3)c(C)o2)c1`, the Potency is 3.26 µM (active). On the same count and under the same terms, the same measure for `CCOc1ccc(CCN2C(=O)c3cccnc3C2=O)cc1OCC`: “inactive”. For the compound `CCCCNC(=O)C[C@@H]1C[C@@]2(C(=O)OCC)CCC=C2N(Cc2cccc3ccccc23)C1=O`, the Potency is 16.4 µM (active). With `Cc1ccc(N/C(N)=N/c2nc(C(F)(F)F)cc(C(F)(F)F)n2)cc1`, the Potency entry was “inactive”. For `COc1ccccc1N1CCN(C(=O)C(=O)N/N=C/c2ccccc2F)CC1`, the Potency entry is “inactive”.
